GoLoco inh red: RGS12 GoLoco-Gai1 interaction inhibition. P63096. Potency, µM (top dose mostly 61.6 µM), inactives show at the top dose activity, negative = inhibition, most hits filed as inhibitors. hit rate 0.44% among 230,000. Gai1:RGS12 GoLoco peptide FP, rhodamine, 10 min. AID 880; active means well fitted inhibition curve with a large enough effect, not every such curve was filed as active; inactive means no such curve, though single readings can be large or run the other way; further: potency means the concentration at half of the fitted maximal effect; on the % scale 0 is the no-effect control and ±100 the full control effect; nearly all actives have a fitted effect of over 30% in size
PNC inhibitor: blocks assembly of the perinucleolar compartment; PC3M PTB-GFP, PNC prevalence imaging, 16 h; active compounds read low; activity change (PNC), negative = inhibition, % at 10 µM; hit rate 3.1% among 140,000; AID 2417;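 active means readout at or below -70, meaning at least 70% loss of cells showing the perinucleolar compartment, a nuclear body marking cancer cells; inconclusive means readout between -30 and a set limit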;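 further: plate controls were DMSO wells for no effect and camptothecin positive control wells for full effect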
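PC3M cells stably expressing PTB-GFP, 750–1000 cells/well, treated 16 h at 37 °C with compound (23 nl of library stock), in duplicate. After paraformaldehyde fixation and Hoechst stain, imaged at 20x; PNC prevalence scored by image analysis.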
ALDH1A1 inh: blocks purified human ALDH1A1 activity | Potency, µM (highest dose often 75.3 µM), for the others: top-dose activity, negative = inhibition, usual class: inhibitors | P00352 | Purified ALDH1A1, NADH fluorescence, propionaldehyde substrate | AID 1030 | hit rate 7.3% among 220,000;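 further: potency means the concentration at half of the fitted maximal effect; plate controls were no enzyme wells and a reference inhibitor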
Target sequence (P00352 whole entry, looked up): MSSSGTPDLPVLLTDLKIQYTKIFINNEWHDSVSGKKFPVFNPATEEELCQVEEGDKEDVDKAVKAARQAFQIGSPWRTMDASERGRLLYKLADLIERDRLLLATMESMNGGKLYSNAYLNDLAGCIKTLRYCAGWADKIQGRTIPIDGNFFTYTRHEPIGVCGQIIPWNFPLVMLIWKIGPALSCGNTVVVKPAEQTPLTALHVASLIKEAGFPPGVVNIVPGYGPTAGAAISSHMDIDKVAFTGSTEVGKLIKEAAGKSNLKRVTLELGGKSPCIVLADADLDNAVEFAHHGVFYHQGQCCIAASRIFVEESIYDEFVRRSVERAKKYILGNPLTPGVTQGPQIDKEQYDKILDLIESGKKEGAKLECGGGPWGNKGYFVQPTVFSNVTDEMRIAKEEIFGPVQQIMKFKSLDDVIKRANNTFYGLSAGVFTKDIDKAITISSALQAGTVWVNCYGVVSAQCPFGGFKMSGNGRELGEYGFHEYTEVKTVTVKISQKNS
HTT ATP protect: Huntington cell model cytoprotection by ATP luminescence; Potency, µM (top dose mostly 56.4 µM), for the others: cytoprotection (ATP increase), most hits filed as activators; hit rate 0.14% among 230,000; AID 1471; PC12 HTT-Q103 induced, cytoprotection, ATP luminescence, 40 h; active means well fitted curve in the direction sought with a large enough effect; inconclusive means small, poorly fitted or top-dose-only effect, or another doubt; inactive means no such curve, though single readings can be large; an effect the other way counts as inactive or inconclusive; further: potency means the concentration at half of the fitted maximal effect; % of control where 0% means no effect; nearly all actives have a fitted effect of over 45% in size
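Cells were plated at 1500 per well in phenol red-free DMEM with 5% equine and 5% calf serum. Tebufenozide (100 nM final) and compounds were added, then ATPlite reagent, and luminescence was read.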
HttQ103 aggreg: mutant huntingtin aggregation inhibition; PC12 HttQ103-GFP aggregates, Acumen cytometry, 40 h; Potency, µM (series often up to 46.1 µM), without a hit: at the highest dose activity change, negative = inhibition, actives largely listed as inhibitors; hit rate 1.1% among 220,000; AID 1688; active means well fitted curve in the direction sought with a large enough effect; inconclusive means small, poorly fitted or top-dose-only effect, or another doubt; inactive means no such curve, though single readings can be large; an effect the other way counts as inactive or inconclusive; further: potency means the concentration at half of the fitted maximal effect; on the % scale 0 is the no-effect control and ±100 the full control effect; nearly all actives have a fitted effect of over 60% in size
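PC12 cells stably carrying ecdysone-inducible HTT exon 1 Q103–GFP were induced with tebufenozide (100 nM final) and treated with library compounds in titration. GFP aggregates in lysates were counted by laser scanning cytometry.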
HPGD block: HPGD (human) dehydrogenase inhibition; purified HPGD, NADH fluorescence kinetic, PGE2 substrate; AID 894; P15428; Potency, µM, without a hit: at the highest dose activity change, negative = inhibition, most hits filed as inhibitors; hit rate 4.3% among 150,000; further: potency means the concentration at half of the fitted maximal effect; on the % scale 0 is the no-effect control and ±100 the full control effect
Target sequence (P15428 whole entry, looked up): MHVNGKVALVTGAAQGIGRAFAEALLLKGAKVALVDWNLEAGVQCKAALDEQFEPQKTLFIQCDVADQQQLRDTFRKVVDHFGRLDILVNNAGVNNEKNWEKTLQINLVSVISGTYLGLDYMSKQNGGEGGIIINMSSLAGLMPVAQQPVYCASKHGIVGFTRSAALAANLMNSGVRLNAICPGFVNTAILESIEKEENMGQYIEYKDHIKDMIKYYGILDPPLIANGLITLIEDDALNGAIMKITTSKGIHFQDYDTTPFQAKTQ
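20 nM HPGD preincubated 15 min at room temperature with compound in 50 mM Tris-HCl pH 8, 0.01% Tween 20. Started with 1 mM NAD+ and 30 uM prostaglandin E2; NADH fluorescence (360/450 nm) read 5 times over 30-s intervals, last minus first.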
Active calls of the source: *; ? = inconclusive; nt = not tested or not shown; [ ] = remark or other dose. Rows were chosen to be rich in hits. Some 11% of all compounds tested hit in one or more screens of this group. Unless noted, the call rests on the fitted dose curve; in most records, active means well fitted inhibition curve with a large enough effect (not every such curve was filed as active); inconclusive means small, poorly fitted or top-dose-only effect, or another doubt; inactive means no such curve, though single readings can be large or run the other way.

SMILES	GoLoco inh red	PNC inhibitor	ALDH1A1 inh	HTT ATP protect	HttQ103 aggreg	HPGD block
CCN1C(C)=C(C(=O)OC)C(c2ccccc2)N2C(=O)[C@](O)(C(=O)OC)C(c3ccccc3)C(C(=O)c3ccccc3)=C12 (stereo not given in full)	nt	nt	3%[13.5 µM]	?	nt	nt
O=C(NC1=NCCS1)c1ccc2c(c1)C(=O)N(Cc1ccco1)C2=O	5%	?	16µM*	-3%	8%	-15%
CC(=O)OCC[n+]1c(C)n(-c2ccccc2)c2ccc(Cl)cc21	8.9µM*	nt	3%	nt	25%	nt
Cc1ccc(NC(=O)CSc2nnc(CNC(=O)c3c(F)cccc3Cl)o2)cc1	-3%	-91*	-3%	-5%	-11%	-14%
CC(NC(=O)/C(C#N)=C/c1ccco1)c1ccccc1 (stereo not given)	7%	nt	nt	21%[10 µM]	30%[9.22 µM]	nt
Cc1cc(C(F)(F)F)n2nc(-c3cnn(C)c3C(F)(F)F)c(Br)c2n1	-1%	nt	7%	-4%[10 µM]	3%	nt
O=C(CSc1nc2ccccc2n1Cc1ccccc1)N/N=C/c1ccco1	-2%	?	-1%	-9%[10 µM]	0%	-5%
CCOC(=O)CC1C(=O)NCCN1c1nc2ccc(C)cn2c(=O)c1/C=C1\SC(=S)N(C(C)CC)C1=O (stereo not given)	152%	nt	1.4µM*	-10%[10 µM]	-22%[9.22 µM]	nt
Cc1ccc(C(=O)O)cc1-n1c(C)cc(C=O)c1C	13%	nt	2µM*	9%[10 µM]	1%[9.22 µM]	nt
Cc1cccc(NC(=O)COC(=O)c2cc(C)oc2C)c1	2%	nt	1%	15%	13µM*	nt
O=C1C2=C(S[C@@H]3O[C@H](CO)[C@@H](O)[C@H](O)[C@H]3O2)C(=O)c2ccccc21	-109%	nt	1.4µM*	-15%	nt	?
COc1ccccc1/C=C/C1(C(=O)NC2CCCC2)CC(=O)N1c1ccc(F)cc1 (stereo not given)	0%	-26	32µM*	-6%[1.9 µM]	3%	-12%
Cc1onc(-c2ccccc2)c1C(=O)Nc1sc2c(c1C#N)CCC(C)C2 (stereo not given)	8%	12	?	-6%	?	-10%
COc1ccc(N=CC2=C(O)CC(C)(C)CC2=O)cc1	2%	-23	7.9µM*	-26%	20%	-5%
COc1ccc(OC)c(C2C3CN(C(C)C)CC=C3C(C#N)=C(N)C2(C#N)C#N)c1 (stereo not given)	34%	-8	?	-12%[10 µM]	?	?
Cc1ccc(NC2=C(Cl)C(=O)c3ccccc3C2=O)cc1	nt	-14	4%	-29%[10 µM]	10µM*	nt
NC(N)=N[C@H](CC(=O)O)c1ccccc1	-2%[14.2 µM]	nt	8%[13.5 µM]	-12%[10 µM]	nt	-9%
Nc1ccc(C(=O)OCc2csc(-c3ccccc3)n2)cc1[N+](=O)[O-]	8%	89	6%	30%[10 µM]	2%	-9%
Cc1c(Cl)cnc(NC(=O)COC(=O)C(NC(=O)c2ccco2)C(C)C)c1Cl (stereo not given)	27%	4	11µM*	-7%[10 µM]	-10%	-8%
CCN1CCc2nc3ccccc3c(C(=O)Nc3ccc(C#N)cc3)c2C1	8%	nt	-3%	-5%	6%	nt
CCOC(=O)c1cnc(SCc2nc(N)nc(Nc3ccccc3)n2)nc1N	14%	-123*	2%	-36%	-7%	-8%
c1ccc2[nH]ccc2c1	nt	nt	nt	-3%	4%	nt
Cc1ccc([N+](=O)[O-])cc1-c1ccc(/C=N/NC(=O)CN2CCOCC2)o1	-2%	nt	?	20%[10 µM]	8%[9.22 µM]	nt
Cc1c(-c2ccccc2)sc(Br)c1C(=O)N1CCOCC1	-4%	1	13%	-11%	-13%	1.6µM*
C/C(=C1/SC(=S)N(CCC(=O)O)C1=O)c1ccc(O)cc1	5%	-7	?	-11%	6%	18µM*
SMILES	GoLoco inh red	PNC inhibitor	ALDH1A1 inh	HTT ATP protect	HttQ103 aggreg	HPGD block
O=C(COC(=O)c1cc(=O)[nH]c2ccccc12)c1cccs1	19%	nt	?	-14%[10 µM]	-11%[9.22 µM]	nt
Cc1ccc(S(=O)(=O)N(CC(=O)N2CCC(C)CC2)c2cccc(C)c2)cc1	10%	62	11µM*	16%	-6%	-9%
O=C(Cc1coc(-c2ccc(F)cc2)n1)NC1CCCCC1	4%	26	9%	0%	-7%	18µM*
COc1ccc(S(=O)(=O)Nc2cc3c4c(oc3c3ccccc23)CC(C)(C)CC4=O)cc1	-4%	57	3.2µM*	-33%	-8%	-19%
O=C(CN1CCN(C/C=C/c2ccccc2)CC1)Nc1cc([N+](=O)[O-])ccc1Cl	-15%	-124*	10µM*	nt	-11%	-9%
CC(NC(=O)/C=C/c1ccc(Br)cc1)c1ccccc1 (stereo not given)	8%	-84*	-2%	2%[10 µM]	-8%	-14%
COc1ccc(/C=N/NC(=O)C(C)n2cnc3ccccc3c2=O)cc1 (stereo not given)	9%	-119*	2%	5%[10 µM]	9%	-5%
Cc1c(C(=O)N2CCC(C)CC2)sc2ncnc(N(C)c3ccccc3)c12	4%	11	?	-19%[10 µM]	20µM*	8.9µM*
CC(C)C(OC(=O)c1ccco1)C(=O)NCc1ccccc1 (stereo not given)	3%	?	0%	19%[10 µM]	-8%	13µM*
c1ccc(-n2nnc3cnccc32)cc1	40%	?	1.3µM*	3%	7%	-28%
CCc1nc2ccccc2c(=O)n1NC(=O)c1c(O)c2ccccc2n(CC)c1=O	11%	nt	-3%	21%[10 µM]	3%[9.22 µM]	nt
CC1(C)[C@@H]2CC[C@@]1(CS(=O)(=O)Nc1ccccc1)C(=O)C2	4%[14.2 µM]	nt	15%[13.5 µM]	-11%[10 µM]	nt	-4%
CCN1C(=O)c2cccc3c(S(=O)(=O)Nc4nc(C)cs4)ccc1c23	7%	?	3.5µM*	-27%[0.074 µM]	17%	-21%
Cc1cc(C=C2C(=O)c3ccccc3C2=O)c(C)n1-c1ccc(Cl)cc1	9%	20	2.2µM*	10%[10 µM]	9%	-10%
O=S(=O)(c1ccccc1)N1CCC2(CC1)CN(c1ccccc1)C2	7%	nt	14µM*	?	nt	-8%
CC(=O)NC(Cc1c[nH]c2ccccc12)C(=O)Nc1ccc2c(c1)OCO2 (stereo not given)	10%	25	11%	8%	-1%	-6%
Cn1c(C(=O)Nc2ccc3c(c2)OCCO3)cc2c(=O)n(C)c3ccccc3c21	9%	19	25µM*	-46%	-20%	?
CCOC(=O)c1c(NC(=O)C2C3C=CC(CC3)C2C(=O)O)sc(C)c1CC (stereo not given)	-3%	-4	-1%	nt	6%	-16%
COc1cc2c(cc1OC)N1C(=O)CC(OCC(=O)O)C3C4CC5(CCN5C(=O)C4=O)C2C31 (stereo not given)	10%	nt	-5%	3%[10 µM]	-15%[9.22 µM]	nt
CCCOc1ccc(Cc2c(Cl)nc(SC)nc2N(C)C)cc1	-6%	?	7%	22%[10 µM]	?	-14%
CCCc1cc(C(=O)Nc2nccs2)cs1	21%	-26	?	-21%[10 µM]	-2%	10µM*
O=C(CSc1ccc(-c2cccs2)nn1)NCc1ccccc1Cl	-28%	?	0%	8%[10 µM]	16%	32µM*

Bioassay records from PubChem.
